The list is not random: actives were taken first. Their share in the collection is about 3.5%.
MITF primary: blocks human microphthalmia-associated transcription factor; AlphaScreen MITF homodimerization, bead proximity signal; inhibition, % at 2.6 µM; actives 0.91% (n = 650,000); AID 1259374; in the data active = inhibition above about 50%;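 also: 0% = vehicle wells with protein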
TEAD-YAP block: TEAD-YAP interaction inhibition | AID 1259422 | HEK-TIYL cells, TEAD-Gal4/YAP UAS-luciferase luminescence | inhibition, % at 9.12 µM | actives 1.4% (n = 640,000); in the data active = inhibition above about 32%;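 also: 0% = median of test compound wells and 100% = reference inhibitor wells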
FBW7 act: human FBW7 E3 ligase activation, primary screen. Q969H0. AlphaScreen FBW7–phospho-cyclin E peptide binding, activator screen. normalized activity (activation), % at 26.1 µM. actives 0.13% (n = 650,000). AID 1259310; in the data active = normalized activity above about 1.9%;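 also: purified mutant Fbw7 with reduced substrate affinity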
GPR151 activ: activators of human GPR151; Q8TDV0; PathHunter beta-arrestin GPR151 cells, luminescence; activation, % at 11.2 µM; actives 1% (n = 650,000); AID 1508602; in the data active = activation above about 4.9%;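 also: 0% = median of compound wells and 100% = cells with positive control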
Target sequence (Q8TDV0 whole entry, looked up): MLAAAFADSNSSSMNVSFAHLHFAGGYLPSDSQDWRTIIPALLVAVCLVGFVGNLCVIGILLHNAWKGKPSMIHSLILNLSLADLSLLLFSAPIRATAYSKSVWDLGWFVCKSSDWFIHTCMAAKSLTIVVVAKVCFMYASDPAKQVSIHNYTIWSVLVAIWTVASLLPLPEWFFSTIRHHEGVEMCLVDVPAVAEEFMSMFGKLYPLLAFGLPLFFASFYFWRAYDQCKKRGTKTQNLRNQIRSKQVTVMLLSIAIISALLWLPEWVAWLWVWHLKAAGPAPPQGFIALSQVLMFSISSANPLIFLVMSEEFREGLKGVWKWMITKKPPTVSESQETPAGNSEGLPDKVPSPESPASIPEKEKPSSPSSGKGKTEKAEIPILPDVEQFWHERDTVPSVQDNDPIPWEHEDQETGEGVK
MITF inh conf: confirmation of human MITF inhibitors. shares compounds with MITF primary. AlphaScreen MITF homodimerization, biotin/His-MITF beads. inhibition, % at 2.6 µM. actives 16% (n = 4,700). AID 1259372;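 active = inhibition above a cutoff derived from the DMSO control wells, cut at about 28% in these data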;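 also: 0% = MITF dimer wells with DMSO only; inhibitors lower the bead chemiluminescence by keeping MITF from dimerizing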
AS interf DR: AlphaScreen optical interference, dose response counter-screen; shares compounds with MITF primary; actives 6% (n = 480); AlphaScreen optical interference counterscreen, cell-free; IC50, µM; call rule not given here
AlphaScreen intf2: counter-screen: compounds optically interfering with AlphaScreen; shares compounds with MITF primary; LysRS AlphaScreen counterscreen, signal interference, triplicate; inhibition, % at 2.6 µM; actives 7.6% (n = 4,700); AID 1259376;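 active = inhibition above a cutoff derived from the DMSO control wells, cut at about 30% in these data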
An asterisk follows results filed as active.

Screening Cc1cc(NC2CCN(Cc3ccccc3)CC2)nc(-c2cccs2)n1 returned MITF primary 9.6, TEAD-YAP block 7.5, FBW7 act -0.1 and GPR151 activ 2.0.
Screening O=[N+]([O-])c1ccc(N/N=C/c2ccco2)c(S(=O)(=O)N2CCOCC2)c1 returned MITF primary 63.4*, TEAD-YAP block -5.1, FBW7 act 0.2, GPR151 activ 0.1, MITF inh conf 33.4*, AS interf DR >6.48 and AlphaScreen intf2 -0.9.
Cc1sc2ncn(C)c(=O)c2c1-c1ccc(Cl)cc1 was read as MITF primary 14.7, TEAD-YAP block 15.6, FBW7 act 0.1 and GPR151 activ 2.0.
For Cc1ccc(NC(=O)c2cc3c(n(-c4ccc(C)cc4)c2=O)CCCC3=O)cc1 the results were MITF primary 0.4, TEAD-YAP block -16.9, FBW7 act 0.2 and GPR151 activ -0.9.
Screening C[C@@H](OCc1ccccc1)[C@@H]1NC(=O)[C@H]2CN(C(=O)NCc3ccccc3)CCN2C1=O returned MITF primary 76.0*, TEAD-YAP block 9.8, FBW7 act -0.5, GPR151 activ -0.7, MITF inh conf 71.2*, AS interf DR >6.48 and AlphaScreen intf2 -12.7.
Screening Clc1c(OCCCN2CCNCC2)ccc2ccccc12 returned MITF primary 51.4*, TEAD-YAP block -22.1, FBW7 act -0.2, GPR151 activ 1.5, MITF inh conf -13.2 and AlphaScreen intf2 -6.6.
For CNc1nc(-c2ccccn2)nnc1-c1ccccc1 the results were MITF primary 108.4*, TEAD-YAP block -5.5, FBW7 act -0.5, GPR151 activ -1.3, MITF inh conf 107.1* and AlphaScreen intf2 97.7*.
Screening O=C(Nc1cccnc1)c1ccc(Cl)c(Cl)c1 returned MITF primary 7.1, TEAD-YAP block -17.1, FBW7 act -0.1 and GPR151 activ 0.3.
For CCC(C(=O)NCCN(C)C)n1nc(C)c2sc3ccccc3c2c1=O (stereo unspecified) the results were MITF primary -0.5, TEAD-YAP block 7.0, FBW7 act -0.1 and GPR151 activ -0.4.
Screening O=C(N/C(=C/c1ccc(Cl)cc1)C(=O)N1CCOCC1)c1ccccc1 returned MITF primary -2.1, TEAD-YAP block 3.0, FBW7 act -0.1 and GPR151 activ 2.0.
`Nc1ccccc1S(=O)(=O)NCC(=O)O` gave MITF primary 8.7, TEAD-YAP block 3.5, FBW7 act 0.1 and GPR151 activ 1.1.
`COc1cccc(C(=O)N2CCN(Cc3ccccc3Cl)CC2)c1` gave MITF primary 40.1, TEAD-YAP block -13.8, FBW7 act -0.5 and GPR151 activ -1.1.
For COc1ccc(-c2ccc(NCCCN(C)C)nc2)cc1 the results were MITF primary -11.5, TEAD-YAP block 3.7, FBW7 act -0.4 and GPR151 activ 0.5.
Screening COc1ccc(CN2CCN(C(=O)c3ccco3)CC2)cc1 returned MITF primary 39.1, TEAD-YAP block -3.8, FBW7 act 0.1 and GPR151 activ 0.7.
`O=[N+]([O-])c1ccc(N/N=C/c2cccc(O)c2O)c(S(=O)(=O)N2CCOCC2)c1` gave MITF primary -35.5, TEAD-YAP block -19.3, FBW7 act -0.7 and GPR151 activ -0.4.
`c1ccc(C2CCC(NCCc3ccccn3)CC2)cc1` (stereo unspecified) gave MITF primary 58.7*, TEAD-YAP block -14.4, FBW7 act 0.9, GPR151 activ 0.0, MITF inh conf -20.4 and AlphaScreen intf2 -9.3.
Cc1ccc(N=C2NC(=O)/C(=C\c3ccc(OCc4ccccc4C#N)cc3)S2)cc1 was read as MITF primary -20.0, TEAD-YAP block 2.5, FBW7 act 0.0 and GPR151 activ -0.1.
`COC(=O)c1sccc1NC(=S)Nc1ccc(F)cc1` gave MITF primary -4.5, TEAD-YAP block -3.7, FBW7 act 0.0 and GPR151 activ 0.4.
`COc1ccc(OC)c(CN2CCN(Cc3ccc(OC)c(Br)c3)CC2)c1` gave MITF primary 65.7*, TEAD-YAP block 4.6, FBW7 act -0.2, GPR151 activ -0.8, MITF inh conf 10.7 and AlphaScreen intf2 17.8.
Screening COc1ccc(/C=N/NC(=O)CNC(=O)c2ccccc2Br)cc1 returned MITF primary 2.8, TEAD-YAP block 0.1, FBW7 act 0.0 and GPR151 activ -0.9.
`CCC(CC)N1CCN(Cc2ccco2)CC1` gave MITF primary 52.8*, TEAD-YAP block -4.7, FBW7 act 0.0, GPR151 activ -1.0, MITF inh conf 5.5 and AlphaScreen intf2 1.9.
Screening CC[C@H](C)[C@@H]1NC(=O)[C@H]2CN(C(=O)Nc3cccc(F)c3)CCN2C1=O returned MITF primary 58.1*, TEAD-YAP block 6.3, FBW7 act -0.1, GPR151 activ -0.5, MITF inh conf 74.7*, AS interf DR >6.48 and AlphaScreen intf2 4.0.
For COc1cccc(CN2CCN(C(=O)c3cccnc3)CC2)c1OC the results were MITF primary 76.9*, TEAD-YAP block -0.2, FBW7 act -0.2, GPR151 activ -1.2, MITF inh conf 9.3 and AlphaScreen intf2 11.3.
Screening O=C(/C=C/c1ccco1)NC(=S)Nc1ccccc1 returned MITF primary 4.4, TEAD-YAP block -12.2, FBW7 act 0.0 and GPR151 activ 0.6.
For COc1ccc(Br)cc1CN1CCN(C(=O)c2cccs2)CC1 the results were MITF primary 64.0*, TEAD-YAP block 1.0, FBW7 act 0.1, GPR151 activ 0.2, MITF inh conf -7.5 and AlphaScreen intf2 -6.0.
For CCC(C)NCCOc1ccc(Br)cc1 (stereo unspecified) the results were MITF primary 75.7*, TEAD-YAP block 3.6, FBW7 act -0.1, GPR151 activ -0.7, MITF inh conf -13.9 and AlphaScreen intf2 0.6.
Screening O=C(c1ccncc1)N1CCN(Cc2ccccc2F)CC1 returned MITF primary 78.4*, TEAD-YAP block -4.9, FBW7 act -0.2, GPR151 activ -0.8, MITF inh conf 3.2 and AlphaScreen intf2 11.8.
`O=C(/C=C\c1ccccc1)Nc1c2c(nn1-c1cccc(Cl)c1)CSC2` gave MITF primary 66.7*, TEAD-YAP block -2.5, FBW7 act -0.1, GPR151 activ 2.0, MITF inh conf 9.6 and AlphaScreen intf2 -1.0.
`O=C(CN1CCCC1)NC(c1ccccc1)c1ccccc1` gave MITF primary 58.8*, TEAD-YAP block -0.9, FBW7 act 0.1, GPR151 activ -0.7, MITF inh conf 7.5 and AlphaScreen intf2 13.4.
For Cc1ccc2c(CSc3nc(N)cc(N)n3)cc(=O)oc2c1 the results were MITF primary 8.1, TEAD-YAP block -10.3, FBW7 act -0.2 and GPR151 activ 1.2.
